Results reported in PubChem BioAssay (NCATS).
Inconclusive results are not listed. Calls of active or inactive are those of the source. Unless noted, calls follow the shape of the dose curve; as a rule, active = well fitted curve in the direction sought with a large enough effect; inconclusive = small, poorly fitted or top-dose-only effect, or another doubt; inactive = no such curve, though single readings can be large; an effect the other way counts as inactive or inconclusive.

Tests used:
[1] = target: T1, Hexokinase-4 (Homo sapiens) + Glucokinase regulatory protein (Homo sapiens) (UniProt P35557+Q14397); assay: qHTS assay for inhibitors of recombinant human GCK-GKRP interaction: ADP-Glo assay (AID 743206);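 also: plate controls were DMSO plus enzyme for no effect and no enzyme for full effect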
Method in brief: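 Pin-transferred compounds meet a 15 nM GST-GCK/15 nM FLAG-GKRP/2 uM S6P mix (dispense concentrations). ATP is then added to 0.4 mM final with 5 mM glucose, and the reaction runs 60 min at room temperature. ADP is quantified luminescently.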

[2] = target: T1, Hexokinase-4 (Homo sapiens) + Glucokinase regulatory protein (Homo sapiens); assay: qHTS assay for inhibitors of recombinant human GCK-GKRP interaction: HTRF assay (AID 743207);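 also: 0% = DMSO with GCK present and -100% = DMSO wells lacking GCK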
Method in brief: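 GST-GCK and FLAG-GKRP (5 nM each) were combined with 2 uM S6P in pH 7.1 Hepes/MgCl2/KCl/DTT buffer, then compound and anti-FLAG XL665/anti-GST K antibodies were added. After 60 min at room temperature, HTRF 665/615 nm emission was read.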

[3] = qHTS assay for measurement of the activity of small molecule inhibitors on Zika virus induced Caspase-3 activity in human iPSC derived neural progenitor cells (hNPCs) (AID 1224857); also: % of control where 0% means no effect; nearly all actives have a fitted effect of over 65% in size
Method in brief: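 In medium with heparin 2 ug/ml and cyclopamine 2 uM, hNPCs (350 cells/well) received compound for one hour and then Zika virus at 2 FFU/cell; caspase activity was measured by Caspase-Glo 3/7 luminescence 6 h post-infection.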

[4] = qHTS assay for measurement of the activity of small molecule inhibitors on Zika virus induced Caspase-3 activity in human astrocytoma cells (AID 1224859);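 also: plate controls were ZIKV-infected untreated cells for no effect and uninfected cells for full effect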
Method in brief: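 A cell-based luminescent caspase-3/7 assay used SNB-19 cells infected with ZIKV (2 FFU/cell) for 6 h following 1 h compound pretreatment.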

[5] = Natriuretic polypeptide receptor (hNpr1) antagonism - Pilot counterscreen GloSensor control cell line (AID 1347045; calls by dose curve; also: series mostly up to about 38 µM; % is scaled to controls: 0 for no effect and ±100 for the full control effect)
Method in brief: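 HEK293 cGMP-sensor cells; 2% GloSensor reagent 2 h RT; LOPAC compounds in 1:5 titrations 30-50 min; 50 uM SNP 20 min; luminescence pre-read and post-read.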

[6] = target: Atrial natriuretic peptide receptor 1 (Homo sapiens) (UniProt P16066); assay: Natriuretic polypeptide receptor (hNpr1) antagonism - Pilot screen (AID 1347049; calls by dose curve;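 also: HEK293 cells with hNpr1 and GloSensor cGMP luciferase stimulated by 0.1 nM hNppA; agonist-evoked cGMP luminescence read 20 min after hNppA addition; series mostly up to about 58 µM; % is scaled to controls: 0 for no effect and ±100 for the full control effect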)
Method in brief: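 Receptor antagonism read as cGMP-dependent luminescence in hNpr1/pGS-40F HEK293 cells: pre-read after 30 min compound exposure, post-read 20 min after hNppA agonist at 0.1 nM final, all at room temperature, protected from light; A-71915 titration as control.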

[7] = target: Atrial natriuretic peptide receptor 2 (Homo sapiens) (UniProt P20594); assay: Natriuretic polypeptide receptor (hNpr2) antagonism - Pilot subtype selectivity assay (AID 1347050; calls by dose curve; also: % is scaled to controls: 0 for no effect and ±100 for the full control effect)
Method in brief: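 Antagonist mode: compounds (LOPAC1280, seven 1:5 dilutions) added 30 min before 1 nM hNppC stimulation of hNpr2-HEK293 cGMP-sensor cells; luminescence read before and 20 min after agonist at ambient temperature.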

[8] = qHTS Assay for Identifying Gametocytocidal Compounds (AID 743244);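 also: % is scaled to controls: 0 for no effect and ±100 for the full control effect; actives lower the fluorescent signal which means gametocytes are killed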; conditions: P. falciparum 3D7 stage III-V gametocytes, alamarBlue, 72 h; max response: stronger effect = lower value
Method in brief: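 In this qHTS viability screen, late-stage 3D7 gametocytes are incubated with compound for 72 h, then with alamarBlue for 24 h; reduced resorufin fluorescence marks killing.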

[9] = target: T1, Hexokinase-4 (Homo sapiens) + Glucokinase regulatory protein (Homo sapiens); assay: qHTS assay for inhibitors of recombinant human GCK-GKRP interaction: Diaphorase-coupled assay (AID 743205)
Method in brief: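 GST-GCK (10 nM) with FLAG-GKRP (10 nM), 5 mM glucose and 0.4 mM ATP in pH 7.6 Hepes; compounds preincubated 20 min with substrate. G6PDH/diaphorase coupling converts resazurin to resorufin, read kinetically (ex 525/em 590 nm) for 30 min.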

T1 sequence (P35557 whole entry, looked up): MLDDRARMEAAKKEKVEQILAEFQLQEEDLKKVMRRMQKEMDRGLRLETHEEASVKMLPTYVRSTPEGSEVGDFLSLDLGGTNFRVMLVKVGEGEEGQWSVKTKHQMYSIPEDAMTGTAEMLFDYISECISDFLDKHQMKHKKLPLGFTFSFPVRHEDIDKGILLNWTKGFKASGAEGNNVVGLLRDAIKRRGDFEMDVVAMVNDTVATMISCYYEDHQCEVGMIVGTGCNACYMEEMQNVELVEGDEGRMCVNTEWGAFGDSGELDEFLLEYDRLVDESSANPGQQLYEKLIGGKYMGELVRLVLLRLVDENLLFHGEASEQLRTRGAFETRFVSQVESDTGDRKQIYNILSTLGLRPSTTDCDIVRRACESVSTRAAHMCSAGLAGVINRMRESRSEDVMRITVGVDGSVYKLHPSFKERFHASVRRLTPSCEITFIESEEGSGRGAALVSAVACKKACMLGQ
T1 sequence (Q14397 whole entry, looked up): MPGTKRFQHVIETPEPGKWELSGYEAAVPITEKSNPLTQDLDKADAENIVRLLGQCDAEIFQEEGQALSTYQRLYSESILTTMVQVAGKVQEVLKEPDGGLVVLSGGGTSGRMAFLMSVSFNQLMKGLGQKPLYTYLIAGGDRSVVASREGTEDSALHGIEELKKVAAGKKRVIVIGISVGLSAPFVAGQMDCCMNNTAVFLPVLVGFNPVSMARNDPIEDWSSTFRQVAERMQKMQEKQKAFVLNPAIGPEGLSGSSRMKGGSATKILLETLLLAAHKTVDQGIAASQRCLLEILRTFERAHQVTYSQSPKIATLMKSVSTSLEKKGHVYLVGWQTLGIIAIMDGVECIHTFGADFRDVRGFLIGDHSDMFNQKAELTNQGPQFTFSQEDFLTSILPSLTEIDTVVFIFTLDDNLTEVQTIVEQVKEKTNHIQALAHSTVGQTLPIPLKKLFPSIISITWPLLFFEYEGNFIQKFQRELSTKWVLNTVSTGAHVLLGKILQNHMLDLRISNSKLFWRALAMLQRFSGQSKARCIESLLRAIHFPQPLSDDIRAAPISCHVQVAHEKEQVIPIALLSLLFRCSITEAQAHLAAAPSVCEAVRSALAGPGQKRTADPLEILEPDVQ
Sequence of Atrial natriuretic peptide receptor 2 (Homo sapiens) (P20594 whole entry, looked up): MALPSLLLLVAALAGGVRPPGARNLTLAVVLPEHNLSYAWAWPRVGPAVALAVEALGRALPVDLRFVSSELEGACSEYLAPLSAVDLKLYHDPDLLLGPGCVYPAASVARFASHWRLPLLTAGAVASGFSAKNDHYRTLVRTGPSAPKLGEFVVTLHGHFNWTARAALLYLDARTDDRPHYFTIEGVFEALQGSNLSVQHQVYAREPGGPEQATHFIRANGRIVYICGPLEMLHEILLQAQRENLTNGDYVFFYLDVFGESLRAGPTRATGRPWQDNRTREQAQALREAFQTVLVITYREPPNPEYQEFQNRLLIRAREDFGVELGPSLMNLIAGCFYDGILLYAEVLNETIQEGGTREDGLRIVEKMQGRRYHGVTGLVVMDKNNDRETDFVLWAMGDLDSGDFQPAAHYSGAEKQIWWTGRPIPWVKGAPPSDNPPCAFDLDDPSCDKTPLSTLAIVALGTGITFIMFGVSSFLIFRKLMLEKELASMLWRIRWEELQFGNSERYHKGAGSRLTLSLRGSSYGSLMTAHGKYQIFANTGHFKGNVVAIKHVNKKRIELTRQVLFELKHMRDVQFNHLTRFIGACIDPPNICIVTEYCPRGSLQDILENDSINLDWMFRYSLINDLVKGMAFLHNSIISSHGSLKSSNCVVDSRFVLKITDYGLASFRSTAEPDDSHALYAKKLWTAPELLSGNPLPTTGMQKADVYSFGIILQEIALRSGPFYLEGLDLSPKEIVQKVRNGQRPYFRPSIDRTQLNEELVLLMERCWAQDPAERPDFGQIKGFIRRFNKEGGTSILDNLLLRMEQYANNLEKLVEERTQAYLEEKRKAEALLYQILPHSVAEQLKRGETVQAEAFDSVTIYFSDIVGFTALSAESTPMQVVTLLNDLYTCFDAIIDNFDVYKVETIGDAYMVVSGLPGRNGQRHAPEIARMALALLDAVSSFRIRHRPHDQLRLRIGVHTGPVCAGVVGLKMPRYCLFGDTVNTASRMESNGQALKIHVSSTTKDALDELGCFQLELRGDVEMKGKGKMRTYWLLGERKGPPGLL
Sequence of Atrial natriuretic peptide receptor 1 (Homo sapiens) (P16066 whole entry, looked up): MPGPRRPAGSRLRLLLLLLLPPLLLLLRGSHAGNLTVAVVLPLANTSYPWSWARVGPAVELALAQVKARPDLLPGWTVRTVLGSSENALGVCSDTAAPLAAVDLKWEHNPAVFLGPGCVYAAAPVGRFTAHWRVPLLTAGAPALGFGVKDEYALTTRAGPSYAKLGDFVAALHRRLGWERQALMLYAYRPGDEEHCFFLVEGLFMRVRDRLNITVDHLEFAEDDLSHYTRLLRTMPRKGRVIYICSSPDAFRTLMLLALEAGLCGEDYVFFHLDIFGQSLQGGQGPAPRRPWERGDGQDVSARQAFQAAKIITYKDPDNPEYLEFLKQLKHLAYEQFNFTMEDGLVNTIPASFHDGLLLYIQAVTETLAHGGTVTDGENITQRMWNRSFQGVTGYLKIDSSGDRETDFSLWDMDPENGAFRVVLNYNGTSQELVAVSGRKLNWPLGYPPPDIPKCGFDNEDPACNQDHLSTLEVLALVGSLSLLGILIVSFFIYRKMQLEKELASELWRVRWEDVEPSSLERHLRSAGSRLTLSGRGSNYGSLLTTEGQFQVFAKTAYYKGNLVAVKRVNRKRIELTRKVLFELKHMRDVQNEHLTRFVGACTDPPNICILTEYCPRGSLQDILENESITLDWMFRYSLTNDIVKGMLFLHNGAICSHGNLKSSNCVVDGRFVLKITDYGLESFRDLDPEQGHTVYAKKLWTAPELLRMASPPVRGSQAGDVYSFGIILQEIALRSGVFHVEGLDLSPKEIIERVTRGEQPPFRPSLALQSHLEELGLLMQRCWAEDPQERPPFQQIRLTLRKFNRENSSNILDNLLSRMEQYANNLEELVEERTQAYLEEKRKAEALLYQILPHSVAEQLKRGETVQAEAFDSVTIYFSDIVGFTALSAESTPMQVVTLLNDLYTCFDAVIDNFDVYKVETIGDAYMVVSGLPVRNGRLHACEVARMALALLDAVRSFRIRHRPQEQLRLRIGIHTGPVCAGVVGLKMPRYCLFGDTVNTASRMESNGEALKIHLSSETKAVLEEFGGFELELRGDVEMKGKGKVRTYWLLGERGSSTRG

COc1ccc(NC(=O)c2ccc(-c3ccc(-c4noc(C)n4)cc3C)cc2)cc1N1CCN(C)CC1
inactive: Potency [1] | Potency [2] | Potency [3] | Potency [4] | Potency [5] | Potency [6] | Potency [7]

O=C(O)C1=CCCN(CCON=C(c2ccccc2)c2ccccc2)C1
inactive: Potency [2] | max response [8] -12.8% | Potency [3] | Potency [4] | Potency [5] | Potency [6] | Potency [7]

COc1cc(CC(=O)O)ccc1O
inactive: Potency [1] | Potency [2] | Potency [3] | Potency [4] | Potency [5] | Potency [6] | Potency [7]

NC1(C(=O)O)CC1
inactive: Potency [9] | Potency [1] | Potency [2] | max response [8] 4.84% | Potency [3] | Potency [4] | Potency [5] | Potency [6]

CC(C)NCC(O)COc1ccc(CC(N)=O)cc1 (stereo not given)
inactive: Potency [9] | Potency [1] | Potency [2] | max response [8] 27.5% | Potency [3] | Potency [4] | Potency [5] | Potency [6]

[Li+]
inactive: Potency [1] | Potency [2] | max response [8] 24.7% | Potency [3] | Potency [4] | Potency [5] | Potency [6] | Potency [7]

N#Cc1cc2nc(O)c(O)nc2cc1[N+](=O)[O-]
inactive: Potency [9] | Potency [1] | Potency [2] | max response [8] 15.6% | Potency [3] | Potency [4] | Potency [5] | Potency [6]

C=CCN1CCc2cc(O)c(O)cc2C(c2ccccc2)C1 (stereo not given)
inactive: Potency [1] | Potency [2] | Potency [3] | Potency [4] | Potency [5] | Potency [6] | Potency [7]

N[C@@H](Cc1c[nH]c2ccccc12)C(=O)O
inactive: Potency [9] | Potency [1] | Potency [2] | Potency [3] | Potency [4] | Potency [5] | Potency [6]

Nc1ncnc2c1ncn2C1CCCO1 (stereo not given)
inactive: Potency [9] | Potency [1] | Potency [2] | max response [8] -5.04% | Potency [3] | Potency [4] | Potency [5] | Potency [6]

N[C@@H](Cc1ccc(O)c(I)c1)C(=O)O
inactive: Potency [9] | Potency [1] | Potency [2] | max response [8] 31.3% | Potency [3] | Potency [4] | Potency [5] | Potency [6]

O=C(O)c1cc2cc(F)ccc2[nH]1
inactive: Potency [1] | Potency [2] | max response [8] 5.51% | Potency [3] | Potency [4] | Potency [5] | Potency [6] | Potency [7]

O=c1ccc2c(OCCCCc3ccccc3)c3ccoc3cc2o1
inactive: Potency [1] | Potency [2] | max response [8] 10.3% | Potency [3] | Potency [4] | Potency [5] | Potency [6] | Potency [7]

CCCn1c(=O)c2[nH]c(C3CCCC3)nc2n(CCC)c1=O
inactive: Potency [1] | Potency [2] | max response [8] 13.8% | Potency [3] | Potency [4] | Potency [5] | Potency [6] | Potency [7]

Fc1ccc(CN(C2=NCCN2)c2c(Cl)cccc2Cl)cc1
inactive: Potency [9] | Potency [2] | max response [8] -2.54% | Potency [3] | Potency [4] | Potency [5] | Potency [6] | Potency [7]

CC1=C(C(=O)O)N2C(=O)[C@@H](NC(=O)C(N)C3=CCC=CC3)[C@H]2SC1 (stereo not given in full)
inactive: Potency [1] | Potency [2] | max response [8] 5.72% | Potency [3] | Potency [4] | Potency [5] | Potency [6] | Potency [7]

COC(=O)[C@H](NC(=O)c1cc(-c2ccccc2)nc2ccccc12)c1ccccc1
inactive: Potency [1] | Potency [2] | max response [8] 9.97% | Potency [3] | Potency [4] | Potency [5] | Potency [6] | Potency [7]

CCCn1c(=O)c2[nH]c(-c3ccc(S(=O)(=O)O)cc3)nc2n(CCC)c1=O
inactive: Potency [1] | Potency [2] | max response [8] 27.3% | Potency [3] | Potency [4] | Potency [5] | Potency [6] | Potency [7]

N[C@H](C(=O)O)[C@H](O)C(=O)O
inactive: Potency [1] | Potency [2] | max response [8] 13.2% | Potency [3] | Potency [4] | Potency [5] | Potency [6] | Potency [7]

O=C(O)C1CCNCC1
inactive: Potency [1] | Potency [2] | max response [8] 10.6% | Potency [3] | Potency [4] | Potency [5] | Potency [6] | Potency [7]

NC(=O)CNCCC(c1ccccc1)c1ccccc1
inactive: Potency [1] | Potency [2] | Potency [3] | Potency [4] | Potency [5] | Potency [6] | Potency [7]

Cc1cccc(C2CN(C)CCc3c2cc(O)c(O)c3Cl)c1 (stereo not given)
inactive: Potency [9] | Potency [1] | Potency [2] | Potency [3] | Potency [4] | Potency [5] | Potency [6]

O=C1OC(=O)C2C3CCC(O3)C12 (stereo not given)
inactive: Potency [9] | Potency [1] | Potency [2] | max response [8] 26.3% | Potency [3] | Potency [4] | Potency [5] | Potency [6]

Nc1nc2ccc(Cl)cc2c2nc(-c3ccco3)nn12
inactive: Potency [9] | Potency [1] | Potency [2] | max response [8] -3.79% | Potency [3] | Potency [4] | Potency [5] | Potency [7]

O=C(O)CCC/C=C\C[C@@H]1[C@@H](/C=C/[C@H](O)C2Cc3ccccc3C2)[C@@H](F)C[C@@H]1O
inactive: Potency [9] | Potency [1] | Potency [2] | max response [8] -7.09% | Potency [3] | Potency [4] | Potency [5] | Potency [6]

N=S(=O)(O)Cc1noc2ccccc12
inactive: Potency [1] | Potency [2] | max response [8] 7.99% | Potency [3] | Potency [4] | Potency [5] | Potency [6]
